Experimental data from the supplement of paper PMC4723716.

System: Plasmodium falciparum NF54 gametocytes
Experiment: viability index relative to DMSO control (fraction); higher = less gametocyte killing
Conditions: 12.5 µM, incubation time: 72 h
How it was run: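 The viability index expresses each well's gametocyte particle count relative to the plate mean of solvent-only wells. Stage I–V P. falciparum NF54 gametocytes (0.50% gametocytemia, 1.25% hematocrit, 40 µl of serum-containing medium) were exposed to compound at 12.5 µM for 72 hr at 37°C under low oxygen in 384-well plates. They were stained for 20 min with 5 µl of 5 µM MitoTracker Red CMXRos, and 5 µl was then transferred into 40 µl of 500 nM dye in serum-free medium for imaging of three fields 30 min later.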

[1] = gametocyte stage: Stage I viability index
[2] = gametocyte stage: Stage II viability index
[3] = gametocyte stage: Stage III viability index
[4] = gametocyte stage: Stage IV viability index
[5] = gametocyte stage: Stage V viability index

SMILES | viability index [1] | viability index [2] | viability index [3] | viability index [4] | viability index [5]
O=C(Nc1cccc(-c2nc3ccccc3[nH]2)c1)c1cccc(NC(=O)c2ccco2)c1 | 0.424 | 0.771 | 1.01 | 0.857 | 0.868
CCn1c(SCC(=O)Nc2cc(C(F)(F)F)ccc2Cl)nc2ccccc2c1=O | 0.787 | 0.953 | 1.17 | 1.14 | 1.03
CSc1ccccc1C(=O)Nc1nc(-c2ccccn2)cs1 | 0.242 | 0.181 | 0.321 | 0.362 | 0.132
CCCCc1c(CCC)c(=N)c2ccccc2n1C | 1.05 | 0.911 | 1 | 0.918 | 0.701
Cc1cc(Nc2cccc(F)c2)nc(NCc2ccccc2)n1 | 0.0365 | 0.436 | 0.825 | 1.01 | 0.429
CCN(CC)CCNc1ncnc2c1[nH]c1ccc(Cl)cc12 | 0.0354 | 0.373 | 0.818 | 0.763 | 0.451
OCCNc1nc(Nc2ccc(Cl)c(Cl)c2)nc2ccccc12 | 0.0254 | 0.246 | 0.665 | 0.484 | 0.442
CCCCCCn1c(=N)n(CC(O)COc2cccc(C)c2)c2ccccc21 (stereo not given) | 0.0787 | 0.0425 | 0.0828 | 0.149 | 0.0779
CCOc1ccc(C2N(C)c3ccccc3N2C)cc1 | 0.996 | 1.03 | 1.08 | 0.985 | 0.901
OC(CNC1CCCCC1)Cn1c2ccccc2c2ccccc21 (stereo not given) | 0.0354 | 0.0493 | 0.178 | 0.277 | 0.198
c1ccc(CNc2nc(Nc3ccccc3)nc3ccccc23)cc1 | 0.0367 | 0.211 | 0.586 | 0.563 | 0.481
COc1cc2cc(C(=O)Nc3ccccc3)c(N)nc2cc1OC | 0.0265 | 0.434 | 0.727 | 0.86 | 0.758
CCOc1ccccc1CN1CCc2nc3cc(C(C)(C)C)nn3c(O)c2C1 | 0.89 | 0.7 | 0.583 | 0.737 | 0.597
COc1cc(-c2nc(-c3ccc(Sc4ccccc4)cc3)c(-c3ccccc3)[nH]2)cc(OC)c1O | 0.0507 | 0.0441 | 0.0529 | 0.0222 | 0.0779
COc1ccc(CCN2C(=O)c3[nH]nc(-c4cc(Cl)c(C)cc4O)c3C2c2ccccc2F)cc1 (stereo not given) | 0.083 | 0.29 | 0.6 | 0.665 | 0.675
CCCN(CCC)CC(O)COc1ccccc1C(=O)Nc1ccccc1 (stereo not given) | 0.0829 | 0.175 | 0.46 | 0.593 | 0.516
Cc1cc(N(C)C)nc(Nc2ccc(NC(=O)Nc3ccccc3)cc2)n1 | 0.00262 | 0.0266 | 0.138 | 0.0285 | 0
COc1ccc2sc(N(Cc3cccnc3)C(=O)c3ccc(C#N)cc3)nc2c1 | 1.05 | 0.773 | 0.995 | 0.934 | 1.16
CCCOCc1cc(CN2CCN(c3cccc(Cl)c3)CC2)c(O)c2ncccc12 | 0.00962 | 0.0225 | 0.0244 | 0.0127 | 0
O=C(Nc1ccc(Cl)c(Cl)c1)Nc1ccc(Cl)c(Cl)c1 | 0.0437 | 0.0241 | 0.0353 | 0.0918 | 0.104
COc1ccc(C2c3ccc4ccccc4c3Oc3ncn(CCCn4ccnc4)c(=N)c32)cc1OC (stereo not given) | 0.0122 | 0.231 | 0.441 | 0.547 | 0.429

SMILES | viability index [1] | viability index [2] | viability index [3] | viability index [4] | viability index [5]
CCOc1ccc(Nc2ccnc3cc(Cl)ccc23)cc1 | 0.0699 | 0.411 | 0.852 | 0.728 | 0.558
O=C(c1ccccc1F)N(Cc1ccc(Cl)cc1)c1ccccn1 | 0.716 | 0.955 | 0.997 | 0.93 | 0.967
CCOC(=O)C1=CN(C)C=C(C(=O)OCC)C1c1cc(Br)c(OCC)c(OC)c1 | 0.042 | 0.0216 | 0.0421 | 0.161 | 0.117
COc1ccc(CNC(=O)c2cc3c(=O)n4ccccc4nc3n(CCc3ccccc3)c2=N)cc1 | 0.254 | 0.499 | 0.826 | 0.946 | 1.01
COc1ccc(-c2nonc2NC(=O)c2cccc(Cl)c2)cc1OC | 0.27 | 0.207 | 0.505 | 0.684 | 0.187
COc1ccc2c(c1OC)C(=O)N1c3ccccc3N=C(c3ccc(C)cc3)CC21 (stereo not given) | 0.899 | 0.674 | 0.951 | 0.94 | 0.987
CCOC(=O)c1cnc2c(C)cc(C)cc2c1Nc1ccc(OC)c(OC)c1 | 1.09 | 0.998 | 1.19 | 0.845 | 0.978
COc1cc2c(cc1OC)C1=NNC(=O)C1=NC(C)(C)C2 | 0.00884 | 0.0058 | 0.0707 | 0.109 | 0.011
CC(C)(C)CC(C)(C)NCC(O)COc1ccc2c(c1)CCC2 (stereo not given) | 0.221 | 0.273 | 0.615 | 0.666 | 0.462
CCN(CC)S(=O)(=O)c1ccc(-c2csc(Nc3ccc(C)c(C)c3)n2)cc1 | 0.544 | 0.506 | 0.532 | 0.733 | 0.352
Cc1cc(NC(=O)c2ccc(-c3ccccc3)cc2)no1 | 0.759 | 0.877 | 0.901 | 0.836 | 0.681
COc1ccccc1N1C(=N)SC(=Cc2ccc(OCc3ccccc3F)cc2)C1=O | 0.669 | 0.654 | 0.661 | 0.563 | 0.403
COc1ccc(C2Sc3ccccc3N=C3C2=C(O)c2ccccc23)cc1 (stereo not given) | 0.64 | 0.882 | 0.967 | 1.08 | 0.956
CC(Oc1ccc(NC(=O)c2cccs2)cc1)C(=O)c1ccc(Cl)cc1 (stereo not given) | 1.02 | 0.883 | 0.727 | 0.854 | 0.974
Cc1ccc(NC(=O)Nc2cccc(Cl)c2)cc1F | 0.64 | 0.599 | 0.832 | 0.827 | 0.582
O=C(CCc1ccccc1)c1ccccc1OCC(O)CN1CCCCC1 (stereo not given) | 0.00787 | 0.0616 | 0.36 | 0.465 | 0.39
O=C1CC(O)(C(F)(F)C(F)(F)F)Oc2ccccc21 (stereo not given) | 1.22 | 0.957 | 1.2 | 1.19 | 0.813
COc1ccccc1CNC(=O)CCn1c(=O)[nH]c2ccccc2c1=O | 0.867 | 0.898 | 0.912 | 0.951 | 0.912
O=C(Nc1ccc(Cl)cc1C(=O)Nc1ccncc1)c1ccc(Cl)cc1Cl | 0.139 | 0.589 | 0.935 | 0.927 | 0.637
O=C(CCl)NCCOc1ccc(Cl)cc1Cl | 0.732 | 0.629 | 0.813 | 0.769 | 0.675
CCOC(=O)c1ccc2nc(-c3ccccc3)cc(O)c2c1 | 0.606 | 0.719 | 0.761 | 0.757 | 1.12

SMILES | viability index [1] | viability index [2] | viability index [3] | viability index [4] | viability index [5]
CCN(CC)CCCNc1nc(-c2ccc(Cl)cc2)nc2ccccc12 | 0.693 | 0.751 | 1.01 | 0.903 | 0.956
CCOC(=O)c1cnc2ccc(CC)cc2c1O | 0.377 | 0.505 | 0.734 | 0.733 | 0.846
CCCc1c(C)nc2ccc(Br)cc2c1O | 0.777 | 0.706 | 0.893 | 0.965 | 0.753
CCCCOc1ccc(C(=O)Nc2cc(C)on2)cc1 | 1.02 | 0.815 | 0.973 | 0.942 | 0.78
Cc1ccc2cc3c(N)c4c(C)ccc(C)c4nc3nc2c1 | 0.0542 | 0.005 | 0.0231 | 0.00316 | 0.026
COc1ccc(C=C2SC(Nc3ccccc3)=NC2=O)cc1 | 1.03 | 0.768 | 0.663 | 0.791 | 0.727
O=C(CSc1ccc2nnc(-c3cccc(F)c3)n2n1)Nc1ccc2c(c1)OCO2 | 1.01 | 1.02 | 1.16 | 1.16 | 1.37
CCCCC(O)(c1ccc(Cl)cc1)C(CN1CCOCC1)c1ccc(Cl)cc1 (stereo not given) | 0.941 | 0.896 | 0.871 | 0.763 | 0.701
C=CCc1c(C)nc2ccccc2c1O | 0.92 | 0.671 | 0.798 | 0.793 | 1.05
COc1ccc(C(=O)C(CCC(CNC(C)(C)C)C(=O)c2ccc(OC)cc2)CNC(C)(C)C)cc1 (stereo not given) | 0.811 | 0.698 | 0.548 | 0.418 | 0.117
CCn1c2c(c(=N)c3c1CCC3)CCCC2 | 0.441 | 0.795 | 0.957 | 0.962 | 0.701
O=C(NNc1cc(N2CCCC2)nc(N2CCCC2)n1)c1ccccc1 | 0 | 0.00749 | 0.275 | 0.516 | 0.377
Cc1ccc(-c2cc(C(=O)Nc3ccc(S(=O)(=O)N4CCCCC4)cc3)[nH]n2)c(O)c1 | 0.453 | 0.939 | 0.973 | 1.09 | 0.967
COc1cccc(Cn2c(Oc3ccccc3)nc3c2c(=O)n(C)c(=O)n3C)c1 | 0.892 | 0.853 | 0.993 | 1.06 | 1.16
COc1ccc(-c2nonc2NC(=O)c2cccc(C)c2)cc1OC | 0.62 | 0.55 | 0.571 | 0.769 | 0.571
COc1ccc(C2NCCc3c2[nH]c2ccccc32)cc1CN1CCN(c2ccc(F)cc2)CC1 (stereo not given) | 0.0297 | 0.0183 | 0.0204 | 0.0222 | 0.0519
CCN(CC)c1ccc(NC(=O)c2cccs2)cc1 | 0.716 | 0.659 | 0.758 | 0.936 | 1.04
CN(C)CCCNCc1ccc(-c2ccc(F)c(Cl)c2)o1 | 0.202 | 0.376 | 0.376 | 0.339 | 0.104
Fc1ccc2[nH]c3c(NCCCN4CCOCC4)ncnc3c2c1 | 0.053 | 0.564 | 0.873 | 0.866 | 0.78
COCCN(C(=O)Cc1cccs1)C(C(=O)NCc1ccc(OC)cc1)c1ccc(C(C)C)cc1 (stereo not given) | 0.846 | 0.801 | 1.18 | 1.11 | 0.967
